Results: PubChem BioAssay AID1662 (Broad Institute, 2009)
Among all 300,000 compounds or so, about 4,000 (1.3%) were called active.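 How the source made its calls: active means mean replicate score, as percent of positive control median, at least 50; inconclusive means mean below 50 but one replicate at or above 50; inactive means mean and every replicate below 50.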 What follows is part of a selection rich in actives, with near analogues and random picks from the rest.

test: S. pyogenes SKKanGAS growth inhibitors in kanamycin, primary screen, streptokinase expression inhibitor project, SKKanGAS strain, BacTiter-Glo luminescence (AID 1662); conditions: 6 h, at 7.5 µM, active compounds read high;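 further: strain carries kanamycin resistance gene driven by streptokinase promoter and grows in 40 µg/ml kanamycin; loss of luminescence reflects streptokinase promoter inhibition or plain growth inhibition; 0% = median of DMSO wells and 100% = positive control at its reference dose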

inhibition, inactive:
COc1cc(/C=N/Nc2nn3cnnc3c3ccccc23)cc(OC)c1OC -2.2%, Cc1cc(C(F)(F)F)nn1-c1nc(-c2ccco2)cc(C(F)(F)F)n1 7.56%, Cc1ccccc1NC(=S)NNC(=O)c1cccc(Br)c1 -4.92%, O=C(O)c1cccc(S(=O)(=O)Nc2ccc(O)cc2Sc2nc3ccccc3s2)c1 8.92%, CCCCCCCCCCCCN1[C@@H](CC(C)=O)c2cc(F)cc(F)c2S1(=O)=O 18.6%, COc1ccc(CCNC(=O)C(=O)NCC2OCCN2S(=O)(=O)c2cccs2)cc1OC (stereo not given) -1.24%, CNC(=O)c1nnn(-c2ccccc2)c1C(=O)NC 3%, COc1ccc(-c2nn(-c3ccccc3)cc2/C=N/Nc2ccccn2)cc1OC 16.9%, CC(=O)Nc1cccc(C(=O)OCC(=O)Nc2nnc(-c3ccccc3)o2)c1 13.3%, CCOC(=O)c1oc2ccccc2c1NC(=O)c1cccs1 -5.47%, CC1COc2ccccc2N1C(=O)c1ccc(F)cc1 (stereo not given) 0.0101%, CCOc1cc(NC(=O)CCl)c(OCC)cc1NC(C)=O -2.78%, C/[N+]([O-])=C\c1ccc([N+](=O)[O-])o1 1.43%, C[C@@H]1CC[C@]2(O[C@@H](CCO)C[C@H](O)[C@H]2O)O1 -1.49%, CC1(C)S[C@@H]2[C@H](N=CN3CCCCCC3)C(=O)N2[C@H]1C(=O)O -7.68%, COc1ccccc1-c1nnc(NC(=O)c2ccc3ncsc3c2)o1 20%, COc1cccc(CN(C)CC2CCCN(CCc3ccc(Cl)cc3)C2)c1OC (stereo not given) -0.785%, CC(C)CCC(C)NC(=O)c1ccc2nccnc2c1 (stereo not given) -6.24%, CCOC(=O)N/N=C/c1cn(Cc2ccccc2Cl)c2ccccc12 6.39%, C[C@H](NC(=O)c1nc[nH]c1C(=O)N[C@@H](C)C(=O)OC(C)(C)C)C(=O)OC(C)(C)C 1.23%

inhibition, active:
CCOC(=O)C1=C(c2ccc(OC)cc2)C(=O)c2ccccc2C1=O 54.9%, CC(Oc1ccc2ccccc2c1)C(=O)NNC(=S)NC(=O)c1ccco1 (stereo not given) 128%, CC(C)=CCCC1(C)C=Cc2c(ccc3c2[nH]c2cc(O)c(C)cc23)O1 (stereo not given) 112%, Cc1noc(C)c1CSCC(=O)Nc1nc2ccc(Oc3ccccc3)cc2s1 51.3%, CCc1ccc2nc3sc(C(=O)Nc4nnc(CC)s4)c(N)c3cc2c1 95.3%
